Assay results: the OligoGym collection
Also: reference of the scale not given here.

The sequences below were run against PPP1R13B (assay: pooled miR-30 sensor sort-seq; sequence = guide strand). Settings: shRNA.
TTCAGAAATAGACTGCTGCTGA showed a sensor-assay potency score (higher = more potent) of 0.172. TTGCTGTAGTCGACTTGTCCTC gave a sensor-assay potency score (higher = more potent) of -0.682. In the case of TTCTACAACATCTCGACAGGTT, the sensor-assay potency score (higher = more potent) is reported as 0.568. Sequence TAAGAGTTCCTTCTGCTGCTGA has a sensor-assay potency score (higher = more potent) of 0.621. Work on TACACTGCTTTAACTGACTTAT yielded a sensor-assay potency score (higher = more potent) of -0.93. With TACATTTATTACATTTCTCTGA the sensor-assay potency score (higher = more potent) was -0.374. In the case of TTAACTGACTTATTTAAGGCGC, the sensor-assay potency score (higher = more potent) is reported as 0.229.

The sequences below were run against PPP1R15A in the same assay as above. Settings: shRNA.
AAGAGAACTTGTTAACTCCCTC was tested, and the sensor-assay potency score (higher = more potent) was 0.225. TTCAGGAAGGGAACTGCTGGTT was tested, and the sensor-assay potency score (higher = more potent) was -0.684. In the case of TTCTGTTCTTTTATCCTCCGTG, the sensor-assay potency score (higher = more potent) is reported as -0.152. TTTTACTGCTTCCACCAGCCAG showed a sensor-assay potency score (higher = more potent) of -1.03. Sequence ATGGACAGTGACCTTCTCGGAG has a sensor-assay potency score (higher = more potent) of -1.22. With TTTACTGCTTCCACCAGCCAGG the sensor-assay potency score (higher = more potent) was -0.645. In the case of TAGAGGTTCTGTGAGCTTCTTT, the sensor-assay potency score (higher = more potent) is reported as 0.0683. TCCTTTTACTGCTTCCACCAGC gave a sensor-assay potency score (higher = more potent) of -1.39. For TAGGGGAGTCTCAGGGTCCGGA, the sensor-assay potency score (higher = more potent) was -1.44. Work on TTGCCAGAGGAGTCCTAGCTTC yielded a sensor-assay potency score (higher = more potent) of -1.05. Work on TGGACAGTGACCTTCTCGGAGA yielded a sensor-assay potency score (higher = more potent) of -1.41. TTCTGTGAGCTTCTTTCTTTAC gave a sensor-assay potency score (higher = more potent) of -1.62.

Each sequence was assayed against PPP1R3A in the same assay as above. Settings: shRNA.
TTGATGAACAAACTTGACCAGT showed a sensor-assay potency score (higher = more potent) of -0.427. For TTGGTGAATGAGACACATCTGC, the sensor-assay potency score (higher = more potent) was -0.3. TGGATTAGCATTATCATCCAGG was tested, and the sensor-assay potency score (higher = more potent) was -0.615. Work on TTACATATACTAACTTCTCAAA yielded a sensor-assay potency score (higher = more potent) of -1.14. In the case of TTGAATTACAAATATTTTCTGA, the sensor-assay potency score (higher = more potent) is reported as -0.0203. TTGAACAATGAATAGTCCCATT gave a sensor-assay potency score (higher = more potent) of -1.02. Sequence TTGTTTTTCATTAACACCTAAA has a sensor-assay potency score (higher = more potent) of -0.918. TTTGTTTTTCATTAACACCTAA gave a sensor-assay potency score (higher = more potent) of -0.646. TATAGGTATTTAATGATCCAAA was tested, and the sensor-assay potency score (higher = more potent) was -1.48. TTATCATCAACTCTAATTCTTT gave a sensor-assay potency score (higher = more potent) of -0.712. With TATAGGTACAAATTCATTCTGA the sensor-assay potency score (higher = more potent) was 0.416. TAAAATGTCATAATGTGTCTGC was tested, and the sensor-assay potency score (higher = more potent) was 0.498.

Each sequence was assayed against PPP2R2B in the same assay as above. Settings: shRNA.
In the case of TTCTATTTCTAAACTCTTCAGG, the sensor-assay potency score (higher = more potent) is reported as 0.0206. For TAGAGGGAACACAGCTTGCTGC, the sensor-assay potency score (higher = more potent) was -0.62. In the case of TTCATAGAGGGAACACAGCTTG, the sensor-assay potency score (higher = more potent) is reported as -0.115. In the case of TTCTATTCCAATCATTTCCTGT, the sensor-assay potency score (higher = more potent) is reported as -0.465. With TTCTTCTATTTCTAAACTCTTC the sensor-assay potency score (higher = more potent) was -0.752. For TTAAATACTACAGACAACCTCA, the sensor-assay potency score (higher = more potent) was 0.289. TTGACTAGTATTCAGTATGTGA gave a sensor-assay potency score (higher = more potent) of -0.666. Sequence TTGACGGTCAAGTAGTCCCTGG has a sensor-assay potency score (higher = more potent) of -0.065. TATTTCTAAACTCTTCAGGTAA gave a sensor-assay potency score (higher = more potent) of -0.582.
